According to PMC7862700, “An all-to-all approach to the identification of sequence-specific readers for epigenetic DNA modifications on cytosine”:

Columns and labels:
Assay in all cases: DAPPL (digital affinity profiling via proximity ligation, sequencing); 10 mM Tris-HCl pH 7.5, 50 mM NaCl, 1 mM DTT, 4% glycerol, room temperature, 30 min; GST-TFs on glutathione beads, 16-mer random dsDNA library, 0.1% formaldehyde crosslink after washing; high values mean tight binding
Conditions in all cases: protein: recombinant; tags: N-terminal GST; dsDNA, one strand shown
FLI1 = target: T1, FLI1 (Homo sapiens, UniProt Q01543 1-452)
T1 sequence: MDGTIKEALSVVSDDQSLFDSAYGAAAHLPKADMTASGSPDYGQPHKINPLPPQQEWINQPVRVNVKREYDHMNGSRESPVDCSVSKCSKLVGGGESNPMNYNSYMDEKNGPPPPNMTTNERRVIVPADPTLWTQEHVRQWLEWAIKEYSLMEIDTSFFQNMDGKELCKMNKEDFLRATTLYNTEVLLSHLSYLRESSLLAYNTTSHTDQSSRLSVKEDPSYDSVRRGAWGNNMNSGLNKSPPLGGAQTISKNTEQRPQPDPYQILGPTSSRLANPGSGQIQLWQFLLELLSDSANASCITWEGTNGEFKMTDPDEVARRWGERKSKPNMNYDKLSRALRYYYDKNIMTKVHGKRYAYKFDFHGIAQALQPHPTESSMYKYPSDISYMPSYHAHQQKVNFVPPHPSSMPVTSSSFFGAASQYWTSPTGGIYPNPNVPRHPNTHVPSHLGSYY
Summary of the method: (§1)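 Human transcription factors carrying a GST fusion were produced in yeast, bound to glutathione beads, tagged with DNA barcodes and pooled together with a tag-only sample. Each pool was held with 200 nmole of a random double-stranded 16-mer DNA library in Tris/NaCl/DTT/glycerol buffer for 30 min at room temperature, then washed, crosslinked in 0.1% formaldehyde, proximity-ligated with BsaI/T4 ligase (1 h, 37 °C), PCR-amplified and sequenced on an Illumina NextSeq500. Binding signal is the read frequency of each hexamer for a given factor divided by its frequency in the tag-only sample.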

ELK1 = target: T2, ELK1 (Homo sapiens, UniProt P19419 1-428)
T2 sequence: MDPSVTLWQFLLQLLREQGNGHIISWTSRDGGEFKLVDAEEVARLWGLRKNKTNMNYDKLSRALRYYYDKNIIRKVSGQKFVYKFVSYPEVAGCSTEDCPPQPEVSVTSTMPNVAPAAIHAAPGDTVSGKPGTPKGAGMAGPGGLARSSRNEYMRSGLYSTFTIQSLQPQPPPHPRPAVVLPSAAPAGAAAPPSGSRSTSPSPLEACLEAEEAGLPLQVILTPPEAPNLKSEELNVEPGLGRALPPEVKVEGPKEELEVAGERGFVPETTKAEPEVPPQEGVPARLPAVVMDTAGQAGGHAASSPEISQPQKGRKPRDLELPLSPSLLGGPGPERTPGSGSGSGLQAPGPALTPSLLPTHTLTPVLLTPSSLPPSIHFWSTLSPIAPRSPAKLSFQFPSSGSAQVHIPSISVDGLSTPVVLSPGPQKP
Summary of the method: as §1

GABPA = target: T3, GABPA (Homo sapiens, UniProt Q06546 1-454)
T3 sequence: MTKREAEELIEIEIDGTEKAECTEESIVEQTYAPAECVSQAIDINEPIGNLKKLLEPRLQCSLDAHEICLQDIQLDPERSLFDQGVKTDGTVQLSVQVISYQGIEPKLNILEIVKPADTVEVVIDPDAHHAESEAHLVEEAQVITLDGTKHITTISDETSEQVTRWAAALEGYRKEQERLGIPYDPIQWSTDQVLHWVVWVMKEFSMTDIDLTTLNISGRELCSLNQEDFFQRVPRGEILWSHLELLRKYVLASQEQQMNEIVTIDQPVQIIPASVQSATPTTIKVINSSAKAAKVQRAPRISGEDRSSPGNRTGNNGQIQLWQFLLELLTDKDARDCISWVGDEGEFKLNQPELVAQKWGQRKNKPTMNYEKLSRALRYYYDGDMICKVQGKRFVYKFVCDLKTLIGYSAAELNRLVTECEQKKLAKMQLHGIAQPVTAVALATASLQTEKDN
Summary of the method: as §1

ERG = target: T4, ERG (Homo sapiens, UniProt P11308 1-479)
T4 sequence: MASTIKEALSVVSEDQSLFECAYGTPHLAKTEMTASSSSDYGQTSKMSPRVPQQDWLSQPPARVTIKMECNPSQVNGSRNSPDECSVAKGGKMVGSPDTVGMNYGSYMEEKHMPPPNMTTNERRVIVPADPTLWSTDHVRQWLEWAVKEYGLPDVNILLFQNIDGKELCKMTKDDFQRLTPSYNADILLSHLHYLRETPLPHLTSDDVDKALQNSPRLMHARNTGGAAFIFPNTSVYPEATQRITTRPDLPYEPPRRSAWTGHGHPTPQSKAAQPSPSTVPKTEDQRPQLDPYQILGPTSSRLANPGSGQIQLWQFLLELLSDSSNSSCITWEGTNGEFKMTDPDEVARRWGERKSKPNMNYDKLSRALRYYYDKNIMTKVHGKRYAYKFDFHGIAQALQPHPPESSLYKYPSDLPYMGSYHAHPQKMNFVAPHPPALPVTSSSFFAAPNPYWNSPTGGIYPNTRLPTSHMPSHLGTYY
Summary of the method: as §1

ELF1 = ELF1 (Homo sapiens, UniProt P32519 1-619)
Summary of the method: as §1

EHF = target: T5, EHF (Homo sapiens, UniProt Q9NZC4 1-300)
T5 sequence: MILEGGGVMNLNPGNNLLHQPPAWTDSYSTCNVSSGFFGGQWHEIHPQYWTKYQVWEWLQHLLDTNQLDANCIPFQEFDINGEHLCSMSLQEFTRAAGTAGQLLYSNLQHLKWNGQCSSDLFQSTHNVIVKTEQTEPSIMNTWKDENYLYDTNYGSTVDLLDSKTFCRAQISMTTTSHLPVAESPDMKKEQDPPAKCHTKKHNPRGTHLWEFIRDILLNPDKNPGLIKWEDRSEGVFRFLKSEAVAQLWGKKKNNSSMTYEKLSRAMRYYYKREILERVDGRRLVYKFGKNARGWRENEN
Summary of the method: as §1

SPI1 = SPI1 (Homo sapiens, UniProt P17947 1-270)
Summary of the method: as §1

SPIB = SPIB (Homo sapiens, UniProt Q01892 1-262)
Summary of the method: as §1

ELK3 = target: T6, ELK3 (Homo sapiens, UniProt P41970 1-407)
T6 sequence: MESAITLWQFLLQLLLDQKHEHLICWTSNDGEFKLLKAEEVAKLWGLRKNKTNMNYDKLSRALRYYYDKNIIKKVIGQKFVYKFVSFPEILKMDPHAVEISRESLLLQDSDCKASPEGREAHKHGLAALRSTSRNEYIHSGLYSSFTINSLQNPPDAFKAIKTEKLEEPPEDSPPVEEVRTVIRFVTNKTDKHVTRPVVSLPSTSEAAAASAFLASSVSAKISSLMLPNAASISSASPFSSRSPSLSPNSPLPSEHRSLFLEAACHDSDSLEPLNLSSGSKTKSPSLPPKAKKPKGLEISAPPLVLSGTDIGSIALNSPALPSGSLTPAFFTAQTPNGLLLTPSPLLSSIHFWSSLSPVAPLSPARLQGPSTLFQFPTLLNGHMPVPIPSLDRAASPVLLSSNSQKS
Summary of the method: as §1

SPIB, sequence (Q01892 whole entry): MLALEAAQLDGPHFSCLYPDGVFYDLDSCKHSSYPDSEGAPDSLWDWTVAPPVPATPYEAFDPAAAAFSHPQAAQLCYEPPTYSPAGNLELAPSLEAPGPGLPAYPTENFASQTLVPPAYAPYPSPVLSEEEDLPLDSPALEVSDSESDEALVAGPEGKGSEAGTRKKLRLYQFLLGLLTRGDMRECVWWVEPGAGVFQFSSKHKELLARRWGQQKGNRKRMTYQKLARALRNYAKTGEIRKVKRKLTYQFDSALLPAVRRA
ELF1, sequence (P32519 whole entry): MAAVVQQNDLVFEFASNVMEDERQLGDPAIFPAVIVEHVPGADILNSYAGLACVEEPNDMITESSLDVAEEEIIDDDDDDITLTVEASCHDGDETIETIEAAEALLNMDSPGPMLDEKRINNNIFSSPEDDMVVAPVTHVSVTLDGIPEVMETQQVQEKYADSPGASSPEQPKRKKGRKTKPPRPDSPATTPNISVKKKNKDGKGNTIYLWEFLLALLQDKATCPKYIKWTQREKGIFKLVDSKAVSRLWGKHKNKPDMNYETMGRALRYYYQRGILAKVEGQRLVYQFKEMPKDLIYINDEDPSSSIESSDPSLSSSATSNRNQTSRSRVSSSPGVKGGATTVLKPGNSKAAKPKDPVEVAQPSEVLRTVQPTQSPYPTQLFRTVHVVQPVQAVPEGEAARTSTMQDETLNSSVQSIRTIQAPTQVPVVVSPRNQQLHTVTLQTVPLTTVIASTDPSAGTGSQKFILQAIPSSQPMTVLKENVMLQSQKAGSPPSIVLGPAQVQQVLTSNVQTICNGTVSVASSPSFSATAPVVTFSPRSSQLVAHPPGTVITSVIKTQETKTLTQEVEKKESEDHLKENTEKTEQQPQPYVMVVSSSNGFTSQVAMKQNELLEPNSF

| Sequence | binding signal (FLI1) | binding signal (ELK1) | binding signal (GABPA) | binding signal (ERG) | binding signal (ELF1) | binding signal (EHF) | binding signal (SPI1) | binding signal (SPIB) | binding signal (ELK3) |
| --- | --- | --- | --- | --- | --- | --- | --- | --- | --- |
| TAGAAG | 1.05 fold enrichment (6-mer frequency, TF over GST control) | 1.19 fold enrichment (6-mer frequency, TF over GST control) | 1.15 fold enrichment (6-mer frequency, TF over GST control) | 1.19 fold enrichment (6-mer frequency, TF over GST control) | 1.23 fold enrichment (6-mer frequency, TF over GST control) | 1.15 fold enrichment (6-mer frequency, TF over GST control) | 1.24 fold enrichment (6-mer frequency, TF over GST control) | 1.24 fold enrichment (6-mer frequency, TF over GST control) | 1.13 fold enrichment (6-mer frequency, TF over GST control) |
| GAAACT | 1.22 fold enrichment (6-mer frequency, TF over GST control) | 1.21 fold enrichment (6-mer frequency, TF over GST control) | 1.14 fold enrichment (6-mer frequency, TF over GST control) | 1.11 fold enrichment (6-mer frequency, TF over GST control) | 1.18 fold enrichment (6-mer frequency, TF over GST control) | 1.19 fold enrichment (6-mer frequency, TF over GST control) | 1.2 fold enrichment (6-mer frequency, TF over GST control) | 1.14 fold enrichment (6-mer frequency, TF over GST control) | 1.22 fold enrichment (6-mer frequency, TF over GST control) |
| TGCCTG | 1.17 fold enrichment (6-mer frequency, TF over GST control) | 1.27 fold enrichment (6-mer frequency, TF over GST control) | 1.32 fold enrichment (6-mer frequency, TF over GST control) | 1.32 fold enrichment (6-mer frequency, TF over GST control) | 1.33 fold enrichment (6-mer frequency, TF over GST control) | 1.36 fold enrichment (6-mer frequency, TF over GST control) | 1.26 fold enrichment (6-mer frequency, TF over GST control) | 1.29 fold enrichment (6-mer frequency, TF over GST control) | 1.59 fold enrichment (6-mer frequency, TF over GST control) |
| TGTACA | 1.22 fold enrichment (6-mer frequency, TF over GST control) | 1.26 fold enrichment (6-mer frequency, TF over GST control) | 1.1 fold enrichment (6-mer frequency, TF over GST control) | 1.24 fold enrichment (6-mer frequency, TF over GST control) | 1.23 fold enrichment (6-mer frequency, TF over GST control) | 1.26 fold enrichment (6-mer frequency, TF over GST control) | 1.28 fold enrichment (6-mer frequency, TF over GST control) | 1.35 fold enrichment (6-mer frequency, TF over GST control) | 1.11 fold enrichment (6-mer frequency, TF over GST control) |
| CGAACT | 1.16 fold enrichment (6-mer frequency, TF over GST control) | 1.17 fold enrichment (6-mer frequency, TF over GST control) | 1.24 fold enrichment (6-mer frequency, TF over GST control) | 1.06 fold enrichment (6-mer frequency, TF over GST control) | 1.24 fold enrichment (6-mer frequency, TF over GST control) | 1.17 fold enrichment (6-mer frequency, TF over GST control) | 1.16 fold enrichment (6-mer frequency, TF over GST control) | 1.03 fold enrichment (6-mer frequency, TF over GST control) | 1.13 fold enrichment (6-mer frequency, TF over GST control) |
| AGAAAT | 1.05 fold enrichment (6-mer frequency, TF over GST control) | 1.13 fold enrichment (6-mer frequency, TF over GST control) | 1.17 fold enrichment (6-mer frequency, TF over GST control) | 1.1 fold enrichment (6-mer frequency, TF over GST control) | 1.15 fold enrichment (6-mer frequency, TF over GST control) | 1.16 fold enrichment (6-mer frequency, TF over GST control) | 1.16 fold enrichment (6-mer frequency, TF over GST control) | 1.11 fold enrichment (6-mer frequency, TF over GST control) | 1.2 fold enrichment (6-mer frequency, TF over GST control) |
| TGTTTA | 1.2 fold enrichment (6-mer frequency, TF over GST control) | 1.09 fold enrichment (6-mer frequency, TF over GST control) | 1.18 fold enrichment (6-mer frequency, TF over GST control) | 1.17 fold enrichment (6-mer frequency, TF over GST control) | 1.13 fold enrichment (6-mer frequency, TF over GST control) | 1.19 fold enrichment (6-mer frequency, TF over GST control) | 1.12 fold enrichment (6-mer frequency, TF over GST control) | 1.21 fold enrichment (6-mer frequency, TF over GST control) | 1.2 fold enrichment (6-mer frequency, TF over GST control) |
| CCTGCC | 1.17 fold enrichment (6-mer frequency, TF over GST control) | 1.34 fold enrichment (6-mer frequency, TF over GST control) | 1.25 fold enrichment (6-mer frequency, TF over GST control) | 1.3 fold enrichment (6-mer frequency, TF over GST control) | 1.31 fold enrichment (6-mer frequency, TF over GST control) | 1.39 fold enrichment (6-mer frequency, TF over GST control) | 1.28 fold enrichment (6-mer frequency, TF over GST control) | 1.43 fold enrichment (6-mer frequency, TF over GST control) | 1.13 fold enrichment (6-mer frequency, TF over GST control) |
